# Experimental data: the supplement of paper PMC6555819
# Columns and labels:
# Test in all cases: PBM binding z-score (relative to random genomic background probes); higher = stronger binding; sequences stand for … in GC…GCGATTGACAGCGTAGAATGAAGG
# [1] = system: RARb homodimer (NR concentration 270 nM)
# In short: (§1)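 Scanned fluorescence from custom Agilent 4×180K protein-binding microarrays was regression-normalized. Binding z-scores use random background probes as reference. Ligand-free nuclear receptor dimers were incubated on the arrays for 1 h and detected with antibodies against each partner (one per run).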
# [2] = system: RARg:RXRa (NR concentration 270 nM, RXRa partner concentration 90 nM)
# In short: as §1
# [3] = system: RARg homodimer (NR concentration 270 nM)
# In short: as §1
# [4] = system: RXRa DBDmut IVT, anti-RXR (DBD mutation: RXRa K156A/R161A, NR concentration 90 nM)
# In short: as §1
# [5] = system: RXRa homodimer (NR concentration 180 nM)
# In short: as §1
# [6] = system: THRa:RXRa (NR concentration 90 nM, RXRa partner concentration 90 nM)
# In short: as §1
# [7] = system: THRa homodimer (NR concentration 90 nM)
# In short: as §1
# [8] = system: VDR homodimer (NR concentration 270 nM)
# In short: as §1
Sequence,PBM binding z-score [1],PBM binding z-score [2],PBM binding z-score [3],PBM binding z-score [4],PBM binding z-score [5],PBM binding z-score [6],PBM binding z-score [7],PBM binding z-score [8]
CAAACTAGGTCAACGTCAAAGTCGGTTTGTGCCA,3.56,4.05,4.97,1.68,2.9,3,1.02,1.07
TGTTGTAGATCAATAGAGGTTAAGAAAGTGCGCT,1.3,1.06,0.973,-0.255,1.25,2.39,-0.0243,0.759
CGAAAGAGGGCATGAGTTGATAGCAAATGCCGAT,1,1.76,1.96,1.67,1.27,0.416,-0.334,1.1
ATCTCTAGGTAAGACTCAGTTCTGTGAAGAACGC,0.00747,-0.271,0.0813,0.193,-0.166,0.394,0.633,0.278
GAAGACAGGTGAAACGCAGGTAACTCAGGGTGGC,0.467,0.851,0.0189,-0.671,0.66,1.49,-0.0479,-0.373
ACAGACAGATGAGTGAAGGTAACTCAGCTGGACG,-0.259,0.311,0.543,-0.223,0.367,0.16,-0.331,-0.0316
CCTACTGGGCCATCAGGTAATTGATATCAACGTT,0.184,-0.0181,0.255,-0.203,-0.166,0.522,0.334,-0.212
CTCGAAAGCTCGGTTGAGGTGAGTATACGGATAA,-0.282,-0.264,-0.254,-0.28,-0.256,1.85,1.03,-0.293
ACTATTAGTTGACTTCGGGCAACCGATACGACGC,0.558,0.37,0.691,0.225,0.42,1.06,0.256,0.371
AATACAAGGTCACTAGGCCAGAGTAGGTACGAAT,4.18,5.73,6.29,3.29,5.53,3.95,2.4,2.75
GCTATTTGGTCAGTAAAAGGTCACACACCGGTCG,5.41,5.36,4.76,0.964,5.44,3.91,2.43,2
AGATGTAGGTTATCGGGTCATTCAGTTTGCGCAT,3.17,3.19,2.6,1.75,3.47,3.46,2.87,3.92
GCGACTGGGGCATCAGCAGGTTACCAGAACTTAA,0.768,0.911,0.328,-0.241,0.262,0.858,-0.159,-0.517
ATCGAAAGGTCGAAGGTAAGTATACCCACCCGAA,2.18,3.86,3.99,0.89,4.24,1.86,0.0677,0.843
